From PubChem BioAssay
Several values for one entry are separate records, joined by “and”; a condition that tells them apart may be missing. Identical values can stand only once.

The compounds below were run against Mitogen-activated protein kinase 7 (Homo sapiens) (UniProt Q13164) (assay: Gal4-ERK5 driven luciferase induction – cell-based, HTS, primary screen (AID 1508626;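 note: luciferase driven by Gal4-ERK5 fusion binding five Gal4 sites before minimal TATA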)). Conditions: HeLa Gal4-ERK5 transactivation, 18 h, at 5 µM, active compounds read high;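 active = luciferase signal above three times the same-plate solvent-only control wells; inactive = the rest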.
Sequence of Mitogen-activated protein kinase 7 (Homo sapiens) (Q13164 whole entry, looked up, the tested form may be a part): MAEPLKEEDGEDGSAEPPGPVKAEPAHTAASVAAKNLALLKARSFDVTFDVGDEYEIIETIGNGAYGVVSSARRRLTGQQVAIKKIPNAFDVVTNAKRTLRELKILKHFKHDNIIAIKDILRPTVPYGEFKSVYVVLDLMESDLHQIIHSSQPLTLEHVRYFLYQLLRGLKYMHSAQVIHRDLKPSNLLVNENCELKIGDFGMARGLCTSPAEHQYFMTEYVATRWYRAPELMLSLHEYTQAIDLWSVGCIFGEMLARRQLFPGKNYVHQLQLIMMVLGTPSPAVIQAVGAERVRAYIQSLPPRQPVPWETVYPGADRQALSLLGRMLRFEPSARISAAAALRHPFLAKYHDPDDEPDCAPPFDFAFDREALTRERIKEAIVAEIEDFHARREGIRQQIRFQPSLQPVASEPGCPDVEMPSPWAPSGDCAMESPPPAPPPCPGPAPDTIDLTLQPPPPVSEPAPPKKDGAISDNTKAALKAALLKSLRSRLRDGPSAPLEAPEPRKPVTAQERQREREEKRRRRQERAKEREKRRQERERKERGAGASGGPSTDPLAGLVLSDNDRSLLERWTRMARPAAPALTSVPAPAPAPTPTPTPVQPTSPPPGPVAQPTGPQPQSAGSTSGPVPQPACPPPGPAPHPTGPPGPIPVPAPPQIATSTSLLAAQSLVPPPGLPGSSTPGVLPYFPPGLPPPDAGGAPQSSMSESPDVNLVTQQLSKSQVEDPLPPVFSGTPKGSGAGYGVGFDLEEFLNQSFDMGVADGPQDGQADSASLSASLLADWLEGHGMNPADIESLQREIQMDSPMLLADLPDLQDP

Luciferase signal, inactive:
COc1ccc(/C=C/C(=O)c2cc(O)ccc2O)cc1 80 AU, Cc1cc(O)c(C=O)c2c1C(=O)Oc1c(COC(=O)/C=C/C(=O)O)c(O)c(C(=O)O)c(C)c1O2 16 AU, COc1ccc(-c2cc(=O)c3c(OC)c(OC)c(OC)cc3o2)cc1OC 36 AU, COc1ccc(-c2cc(=O)c3c(O)cc(OC)c(OC)c3o2)c(OC)c1 108 AU, COc1ccc(/C=C/C(=O)O)cc1OC 52 AU and 80 AU, COc1ccc(/C=C/C(=O)c2ccc(O)cc2O)cc1 100 AU
